Measurements as given in PubChem BioAssay (NCATS).
Where “and” joins values, the source holds several entries; their conditions need not be identical. Equal entries are not always repeated. Records with an inconclusive call do not appear. Calls of active or inactive are those of the source. Unless noted, calls come from the whole dose curve; as a rule, active = well fitted curve in the direction sought with a large enough effect; inconclusive = small, poorly fitted or top-dose-only effect, or another doubt; inactive = no such curve, though single readings can be large; an effect the other way counts as inactive or inconclusive.

Tests used:
[1] = target: Cellular tumor antigen p53 (Homo sapiens) (UniProt P04637); experiment: Primary qHTS for small molecule compounds that upregulate eGFP-tagged delta133p53alpha (in N-terminal) cells. (AID 2060322); settings: NCI-H358 eGFP-delta133p53alpha fluorescence, 24 h; activation: hits give high values; note: nearly all actives have a fitted effect of over 75% in size; note: potency is the fitted concentration of half-maximal effect;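 for activation: series mostly up to about 56 µM; 0% = DMSO vehicle and 100% = reference activator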
Cellular tumor antigen p53 (Homo sapiens), sequence (P04637 whole entry, looked up): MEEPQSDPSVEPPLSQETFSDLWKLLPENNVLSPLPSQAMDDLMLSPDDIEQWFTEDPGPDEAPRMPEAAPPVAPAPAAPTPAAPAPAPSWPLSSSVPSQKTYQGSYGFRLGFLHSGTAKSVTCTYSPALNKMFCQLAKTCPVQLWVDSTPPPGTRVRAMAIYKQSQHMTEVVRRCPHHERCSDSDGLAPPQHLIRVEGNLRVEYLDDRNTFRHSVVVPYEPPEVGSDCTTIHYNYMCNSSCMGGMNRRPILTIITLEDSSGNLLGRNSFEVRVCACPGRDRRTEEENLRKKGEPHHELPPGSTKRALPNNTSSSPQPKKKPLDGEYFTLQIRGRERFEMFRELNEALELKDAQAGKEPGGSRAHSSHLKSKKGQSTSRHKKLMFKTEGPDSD
In short: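 NCI-H358 cells pre-induced 24 h with 10 ng/ml doxycycline to express N-terminal eGFP-delta133p53alpha, then dosed 24 h at 37C without doxycycline; fixed, Hoechst-stained, GFP intensity by laser scanning cytometry, normalized to DMSO (0%) and 57.5 uM 5-azacytidine (100%).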

[2] = qHTS for Inhibitors of the Aldehyde Dehydrogenase Family (ALDH1A2, ALDH1A3, ALDH2, ALDH3A1) (AID 2061307); note: nearly all actives have a fitted effect of over 50% in size; for Potency: test system not described further here; potency is the fitted concentration of half-maximal effect
[3] = target: Aldehyde dehydrogenase, mitochondrial (Homo sapiens) (UniProt P05091); experiment: qHTS for Inhibitors of the Aldehyde Dehydrogenase Family (ALDH2) Primary screen (AID 2061308); note: nearly all actives have a fitted effect of over 55% in size; note: potency is the fitted concentration of half-maximal effect
[4] = target: Retinaldehyde dehydrogenase 3 (Homo sapiens) (UniProt P47895); experiment: qHTS for Inhibitors of the Aldehyde Dehydrogenase Family (ALDH1A3) Confirmatory screens (AID 2061311); note: potency is the fitted concentration of half-maximal effect; nearly all actives have a fitted effect of over 60% in size
[5] = target: Retinal dehydrogenase 2 (Homo sapiens) (UniProt O94788); experiment: qHTS for Inhibitors of the Aldehyde Dehydrogenase Family (ALDH1A2) Confirmation screens (AID 2061314); note: nearly all actives have a fitted effect of over 65% in size; note: potency is the fitted concentration of half-maximal effect
[6] = target: Retinaldehyde dehydrogenase 3 (Homo sapiens) (UniProt P47895); experiment: qHTS for Inhibitors of the Aldehyde Dehydrogenase Family (ALDH1A3) Primary screen (AID 2061315); note: potency is the fitted concentration of half-maximal effect
[7] = target: Aldehyde dehydrogenase, mitochondrial (Homo sapiens) (UniProt P05091); experiment: qHTS for Inhibitors of the Aldehyde Dehydrogenase Family (ALDH2) Confirmatory screens (AID 2061303; active = well fitted inhibition curve with a large enough effect; title and protocol of this record describe different tests; note: % is set by controls: 0 for no effect and ±100 for the full control effect; nearly all actives have a fitted effect of over 45% in size)
[8] = target: Retinaldehyde dehydrogenase 3 (Homo sapiens) (UniProt P47895); experiment: qHTS for Inhibitors of the Aldehyde Dehydrogenase Family (ALDH1A3) Validation screen (AID 2061312); note: nearly all actives have a fitted effect of over 45% in size; note: potency is the fitted concentration of half-maximal effect
[9] = target: Aldehyde dehydrogenase 1A1 (Homo sapiens) (UniProt P00352); experiment: qHTS for Inhibitors of the Aldehyde Dehydrogenase Family (ALDH1A1) Confirmatory screens (AID 2061316); note: nearly all actives have a fitted effect of over 65% in size; note: potency is the fitted concentration of half-maximal effect
[10] = BET inhibitor-based combinations targeting novel dependencies in MECOM-rearranged (r) AML: SET-2 cell line (AID 2202231); settings: SET-2 AML cells viability, CellTiter-Glo luminescence, 48 h; viability: hits give low values, series mostly up to about 46 µM;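 note: plate controls were DMSO treated cells for no effect and wells without cells for full effect; nearly all actives have a fitted effect of over 35% in size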
In short: (§1)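 500 cells/well; 11-pt dose curve; 48 h, standard incubator; CellTiter-Glo luminescence after 15 min RT; DMSO/empty-well normalization; AUC plus Z-AUC (mean-centered within each line).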

[11] = BET inhibitor-based combinations targeting novel dependencies in MECOM-rearranged (r) AML: MV-4-11 cell line (AID 2202233); note: nearly all actives have a fitted effect of over 45% in size; note: potency is the fitted concentration of half-maximal effect
In short: (§2)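 Cells were plated at 500 per well and exposed to each drug across an 11-point dose range for 48 hr at standard incubator conditions. Viability was read by CellTiter-Glo luminescence, and activity was expressed as AUC and per-cell-line Z-transformed AUC.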

[12] = BET inhibitor-based combinations targeting novel dependencies in MECOM-rearranged (r) AML: HNT-34 cell line (AID 2202234);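 note: plate controls were vehicle wells for no effect and cell-free wells for full effect; nearly all actives have a fitted effect of over 35% in size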
In short: as §2

[13] = BET inhibitor-based combinations targeting novel dependencies in MECOM-rearranged (r) AML: UCSD-AML1 cell line (AID 2202235);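 note: series mostly up to about 46 µM; plate controls were DMSO vehicle wells for no effect and blank wells for full effect; nearly all actives have a fitted effect of over 40% in size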
In short: as §2

[14] = BET inhibitor-based combinations targeting novel dependencies in MECOM-rearranged (r) AML: AML-191 cell line (AID 2202236;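 note: plate controls were vehicle wells for no effect and wells without cells for full effect; nearly all actives have a fitted effect of over 35% in size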)
In short: as §1

[15] = BET inhibitor-based combinations targeting novel dependencies in MECOM-rearranged (r) AML: AML-194 cell line (AID 2202237;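 note: plate controls were vehicle wells for no effect and wells without cells for full effect; nearly all actives have a fitted effect of over 40% in size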)
In short: as §1

[16] = BET inhibitor-based combinations targeting novel dependencies in MECOM-rearranged (r) AML: OCI-AML3 cell line (AID 2202232); settings: Potency: OCI-AML3 viability; note: potency is the fitted concentration of half-maximal effect; nearly all actives have a fitted effect of over 35% in size
In short: as §1

OC[C@H]1O[C@@H](O[C@H]2[C@H](O)[C@@H](CO)O[C@@H](OCc3ccccc3)[C@@H]2O[C@@H]2OC[C@](O)(CO)[C@H]2O)[C@H](O)[C@@H](O)[C@@H]1O
inactive: activation [1] -11.5% | Potency [2] | Potency [3]
active: Potency [4] 12.3 µM

CC/C=C/C(O)C(O)C1=C(C)C(=O)C2(O1)C(=O)NC(OC)(C(=O)c1ccccc1)C2O (centres undefined)
inactive: activation [1] 15.3% | Potency [2] | Potency [3] | Potency [5] | Potency [6]

Nc1cccc(CNC(=O)c2ccc(Oc3ccc(OCc4cccc(F)c4)cc3)nc2)c1
inactive: activation [1] -6.68% | Potency [7] | Potency [8] | Potency [5] | Potency [6]

Cc1onc(-c2ccccc2)c1C(=O)N[C@@H]1C(=O)N2[C@@H]1SC(C)(C)[C@@H]2C(=O)O
inactive: activation [1] -0.333% and 17% | Potency [2] | Potency [3] | Potency [6]

CCN(Cc1cc(Nc2nc(C)cn3c(-c4cn[nH]c4)cnc23)sn1)C(C)(C)CO
active: Potency [1] 16.9 µM | Potency [4] 12.7 µM | Potency [5] 31.8 µM
inactive: Potency [2] | Potency [3] | Potency [6]

COc1ccc2c(OC)c3ccoc3nc2c1OC
active: Potency [2] 28.2 µM | Potency [4] 4 µM | Potency [5] 0.896 µM | Potency [9] 2.83 µM
inactive: activation [1] -3.05% | Potency [3]

C=CC(=O)N1CCN(C(=O)CNc2cc(I)c(Cl)cc2O)CC1
inactive: activation [1] 8.59% | Potency [3]
active: Potency [2] 2.25 µM | Potency [4] 1.79 µM | Potency [8] 7.08 µM | Potency [5] 28.3 µM | Potency [6] 2.82 µM | Potency [9] 2.83 µM

COc1cccc(CNC(=O)Nc2nc(-c3ccncc3)cs2)c1
active: Potency [2] 2.01 µM | Potency [5] 5.65 µM
inactive: activation [1] -8.04% | Potency [3] | Potency [6]

COC(=O)C1=COC(OC2OC(CO)C(O)C(O)C2O)C2C(COC(=O)/C=C/c3ccc(O)c(O)c3)C(O)C(O)C12 (centres undefined)
inactive: activation [1] -6.25% | Potency [2] | Potency [3] | Potency [5] | Potency [9]

O=C(NCCCCCCCCNC(=O)C(Cl)Cl)C(Cl)Cl
active: Potency [2] 8.91 µM
inactive: activation [1] -0.333%

COc1ccc(CCO[C@@H]2O[C@H](CO[C@H]3OC[C@](O)(CO)[C@H]3O)[C@@H](OC(=O)/C=C/c3ccc(O)c(O)c3)[C@H](O[C@@H]3O[C@@H](C)[C@H](O)[C@@H](O)[C@H]3O)[C@H]2O)cc1OC
inactive: activation [1] 16% | Potency [2] | Potency [3] | Potency [5]

Cc1cc(C)c2c(c1)C(N(Cc1cc(C(F)(F)F)cc(C(F)(F)F)c1)c1nnn(C)n1)CCCN2CC1CCC(C(=O)O)CC1 (centres undefined)
inactive: activation [1] 26.7% | Potency [2] | Potency [3]
active: Potency [8] 2.82 µM | Potency [5] 20.1 µM

Cc1nnc(C(=O)NC(C)(C)c2nc(C(=O)NCc3ccc(F)cc3)c(O)c(=O)n2C)o1
inactive: activation [1] 12.2% and -3.35% and -11.5% | Potency [3] | Potency [8] | Potency [6] | Potency [9] | viability [10] 118% | Potency [11] | Potency [12] | Potency [13] | Potency [14] | Potency [15]
active: Potency [2] 1.59 µM

O=C(NCC(=O)N1CCCC1)Nc1ccc2ccccc2c1
inactive: activation [1] -2.86% | Potency [3]
active: Potency [2] 5.04 µM | Potency [4] 1.01 µM | Potency [8] 3.55 µM | Potency [6] 2.82 µM | Potency [9] 7.98 µM

CC1CC(=O)[C@]2(O)C(C(=O)OCCc3ccc(O)c(O)c3)=CO[C@@H](O[C@@H]3O[C@H](CO)[C@@H](O)[C@H](O)[C@H]3O)[C@H]12 (some centres undefined)
inactive: activation [1] 6.87% | Potency [2] | Potency [3] | Potency [5]
active: Potency [9] 12.3 µM

S=C(NCc1ccc2c(c1)OCO2)N1CCN(c2ncnc3c2oc2ccccc23)CC1
active: Potency [2] 1.58 µM | Potency [5] 11.3 µM | Potency [16] 2.95 µM | Potency [11] 16.6 µM
inactive: activation [1] 8.81% and -14.3% | Potency [3] | Potency [8] | Potency [6] | Potency [9] | Potency [13]

O=C(O)c1cc(-c2c(-c3ccccc3)nn3ccccc23)n[nH]c1=O
inactive: activation [1] -0.333% | Potency [2] | Potency [3] | Potency [6]

O=C(Nc1ccc(S(=O)(=O)C(F)(F)F)cc1)C1=CCN(c2ncccc2C(F)(F)F)CC1
inactive: activation [1] -1.91% | Potency [2] | Potency [6]
active: Potency [3] 25.1 µM

OC[C@H]1O[C@@H](Oc2ccc(O)c3cccc(O)c23)[C@H](O)[C@@H](O)[C@@H]1O
active: Potency [2] 7.83 µM | Potency [4] 0.985 µM | Potency [5] 2.47 µM | Potency [6] 1.78 µM
inactive: activation [1] -13%

CC(NC(=O)CC(=O)O)c1nc2ccccc2c(=O)[nH]1 (centres undefined)
active: Potency [9] 1.27 µM
inactive: activation [1] -5.36% | Potency [2] | Potency [3]

Cn1c(N2CCCCS2(=O)=O)nc(C(=O)NCc2ccc(F)cc2)c(O)c1=O
active: Potency [2] 12.7 µM
inactive: activation [1] 0.955% | Potency [6] | Potency [9]

Cc1cc(C)c2c(N)c(C(=O)NCc3ccc(Cl)cc3)sc2n1
active: Potency [2] 1.12 µM | Potency [9] 14.2 µM
inactive: activation [1] 13.4% | Potency [3] | Potency [6]
